Source: PubChem BioAssay (EPA / NIEHS)
The source made the active and inactive calls. How the source made its calls: active means hit-call score of the fitted dose curve at least 0.9, where 1 is the maximum; inactive means score below 0.9.

Tests used:
[1] = ATG_ISRE_CIS: Attagene CIS-FACTORIAL HepG2 Assay for human Interferon Regulatory Factor 1 (IRF1) binding to an Interferon-Stimulated Response Element (ISRE) (AID 2282948); conditions: HepG2 ISRE cis-reporter (Attagene), mRNA transcription readout; actives raise or lower the signal
In short: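 HepG2 cells transiently transfected with multiplexed cis-promoter reporter units; after 24 h compound exposure, reporter mRNA quantified by RT-PCR, FAM labelling, HpaI digestion and capillary electrophoresis. Bidirectional fit versus DMSO baseline.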

[2] = ATG_M_32_CIS: Attagene CIS-FACTORIAL HepG2 Assay for M32 Transcription Factor (Internal Marker) (AID 2282949); conditions: HepG2 Attagene cis-factorial M32 reporter, mRNA; actives raise or lower the signal;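 further: background control marker of the multiplexed CIS panel rather than a real target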
In short: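 HepG2 cells transiently transfected with multiplexed cis-regulated reporter units, dosed 24 h. Reporter mRNA quantified by RT-PCR, 6-FAM labelling, HpaI digestion and capillary electrophoresis; bidirectional fit vs DMSO.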

[3] = ATG_M_06_CIS: Attagene CIS-FACTORIAL HepG2 Assay for M06 Transcription Factor (Internal Marker) (AID 2282950); conditions: HepG2 Attagene CIS-FACTORIAL M06 internal marker reporter; actives raise or lower the signal
In short: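 One of many multiplexed endpoints: HepG2 reporter mRNA after 24 h dosing, detected by RT-PCR and capillary electrophoresis fluorescence; gain or loss of signal analysed against DMSO.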

[4] = molecular target: Heat shock factor protein 1 (Homo sapiens) (UniProt Q00613); assay: ATG_HSE_CIS: Attagene CIS-FACTORIAL HepG2 Assay for human Heat Shock Transcription Factor 1 (HSE) (AID 2282953); conditions: HepG2 HSE cis-reporter, Attagene RNA transcription; actives raise or lower the signal
In short: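 Using HepG2 with transfected cis-driven reporter constructs, compound effects on endogenous factor activity are scored as reporter mRNA change at 24 h. Detection: RT-PCR, HpaI digestion, capillary electrophoresis; bidirectional fitting to DMSO.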

[5] = ATG_MRE_CIS: Attagene CIS-FACTORIAL HepG2 Assay for human Metal Responsive Element (MRE) (AID 2282954); conditions: HepG2 MRE cis-reporter transcription, Attagene multiplex; actives raise or lower the signal
In short: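 HepG2 cells transiently transfected with cis-element-driven reporter units; mRNA measured 24 h after dosing. Reporter transcripts quantified by RT-PCR, FAM labelling, HpaI digestion and capillary electrophoresis; bidirectional fit versus DMSO.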

[6] = ATG_PBREM_CIS: Attagene CIS-FACTORIAL HepG2 Assay for human Phenobarbital-responsive Enhancer Module (PBREM) (AID 2282955); conditions: HepG2 PBREM cis-reporter, Attagene multiplexed transcription; actives raise or lower the signal
In short: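 Readout: reporter mRNA, fluorescent RT-PCR fragments separated by capillary electrophoresis. System: HepG2 transiently transfected with cis-regulated reporter units. Exposure: 24 h. Analysis: bidirectional, DMSO baseline.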

[7] = molecular target: Paired box protein Pax-6 (Homo sapiens) (UniProt P26367); assay: ATG_Pax6_CIS: Attagene CIS-FACTORIAL HepG2 Assay for human Paired Box 6 (PAX6) (AID 2282956); conditions: HepG2 CIS-FACTORIAL PAX6 reporter transcription, RNA readout; actives raise or lower the signal
In short: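 HepG2 cells transiently transfected with multiplexed cis-promoter reporter units (endogenous TF activity) were dosed for 24 h. Reporter mRNA was quantified by RT-PCR, 6-FAM labeling, HpaI digestion and capillary electrophoresis; bidirectional fitting versus DMSO baseline.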

[8] = ATG_PXRE_CIS: Attagene CIS-FACTORIAL HepG2 Assay for human Pregnane X Receptor Element (PXRE) (AID 2282957); conditions: HepG2 Attagene CIS-FACTORIAL PXRE reporter, mRNA; actives raise or lower the signal
In short: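 Cis-element reporter mRNA in human hepatoma HepG2 cells is measured 24 h post-dosing by RT-PCR, primer-extension labeling and capillary electrophoresis; gain or loss of signal is fitted relative to DMSO.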

[9] = ATG_RORE_CIS: Attagene CIS-FACTORIAL HepG2 Assay for human RAR-related Orphan Receptor Element (RORE) (AID 2282959); conditions: HepG2 Attagene cis-factorial RORE reporter, mRNA; actives raise or lower the signal
In short: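 Measured here: transcript induction of a cis-regulated reporter in HepG2 cells transiently transfected via FuGene 6. After 24 h, RNA was processed by RT-PCR and fluorescent capillary electrophoresis; DMSO defined baseline activity.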

[10] = ATG_Sox_CIS: Attagene CIS-FACTORIAL HepG2 Assay for human SRY-box transcription factor (SOX) (AID 2282960); conditions: HepG2 Attagene cis-factorial SOX reporter, mRNA; actives raise or lower the signal
In short: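 Using transiently transfected HepG2 cells, reporter transcription driven by cis elements was assessed 24 h after dosing. Signal was fluorescence of capillary-separated RT-PCR products, with DMSO defining baseline activity.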

[11] = molecular target: Transcription factor Sp1 (Homo sapiens) (UniProt P08047); assay: ATG_Sp1_CIS: Attagene CIS-FACTORIAL HepG2 Assay for human Specificity Protein 1 (Sp1) (AID 2282961); conditions: HepG2 Sp1 cis-reporter transcription, actives raise or lower the signal
In short: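 After transient transfection of HepG2 cells with cis-promoter reporter units and 24 h chemical treatment, reporter transcripts were quantified by RT-PCR and capillary electrophoresis fluorescence. Gain- and loss-of-signal fitted against DMSO.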

[12] = ATG_SREBP_CIS: Attagene CIS-FACTORIAL HepG2 Assay for human Sterol Regulatory Element Binding (SREBP) (AID 2282962); conditions: HepG2 Attagene cis-factorial SREBP reporter, mRNA; actives raise or lower the signal
In short: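 HepG2 cells transiently transfected with multiplexed cis-element reporter units report endogenous transcription factor activity. After 24 h of chemical exposure, reporter mRNA was quantified by RT-PCR, 6-FAM labelling, HpaI digestion and capillary electrophoresis; bidirectional fits used DMSO as baseline.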

[13] = molecular target: Signal transducer and activator of transcription 3 (Homo sapiens) (UniProt P40763); assay: ATG_STAT3_CIS: Attagene CIS-FACTORIAL HepG2 Assay for human Signal Transducer and Activator of Transcription 3 (STAT3) (AID 2282963); conditions: HepG2, Attagene cis-factorial STAT3 reporter transcription; actives raise or lower the signal
In short: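 HepG2 cells transiently transfected with multiple cis-element-driven reporter units report endogenous transcription factor activity. After 24 h compound exposure, reporter mRNA is measured by RT-PCR, 6-FAM labelling, HpaI digestion and capillary electrophoresis. Fitted bidirectionally versus DMSO.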

[14] = ATG_TA_CIS: Attagene CIS-FACTORIAL HepG2 Assay for human TA Basal Promoter (AID 2282964); conditions: HepG2 Attagene CIS-factorial TA basal promoter reporter; actives raise or lower the signal
In short: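 Transient MRTU transfection of HepG2 preceded 24 h compound exposure. Reporter mRNA levels were then read by RT-PCR with capillary electrophoresis, and this background-control endpoint was fitted bidirectionally to DMSO.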

[15] = ATG_TCF_b_cat_CIS: Attagene CIS-FACTORIAL HepG2 Assay for human T-Cell-Factor with beta-catenin (TCF/b-cat) (AID 2282965); conditions: HepG2 TCF/beta-catenin cis-reporter transcription, actives raise or lower the signal
In short: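 Cells of the HepG2 line carry transiently transfected reporter units whose promoters respond to endogenous factors. Twenty-four hours post-dosing, reporter mRNA induction is measured by fluorescent RT-PCR and capillary electrophoresis, with DMSO as baseline.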

[16] = ATG_GRE_CIS: Attagene CIS-FACTORIAL HepG2 Assay for human Glucocorticoid Response Elements (GRE) (AID 2282947); conditions: HepG2 GRE cis-reporter, Attagene multiplex mRNA; actives raise or lower the signal
In short: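 Transiently transfected HepG2 cells carrying GRE cis-reporter units (endogenous TF activity) dosed 24 h; reporter mRNA quantified by RT-PCR, 6-FAM labelling, HpaI digestion and capillary electrophoresis. Bidirectional fit versus DMSO baseline.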

[17] = molecular target: Hepatocyte nuclear factor 6 (Homo sapiens) (UniProt Q9UBC0); assay: ATG_HNF6_CIS: Attagene CIS-FACTORIAL HepG2 Assay for human Hepatocyte Nuclear Factor 6 (HNF6) (AID 2282952); conditions: HepG2 Attagene cis-factorial HNF6 reporter transcription; actives raise or lower the signal
In short: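 Transiently transfected HepG2 cells expressing cis-regulated reporter transcription units were exposed to chemical for 24 h in a 24-well format. Reporter transcript abundance was determined by fluorescence capillary electrophoresis.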

[18] = ATG_PPRE_CIS: Attagene CIS-FACTORIAL HepG2 Assay for human Peroxisome Proliferator-activated Response Element (PPRE) (AID 2282958); conditions: HepG2 PPRE cis-element reporter, Attagene transcription factor profiling; actives raise or lower the signal
In short: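 After human HepG2 hepatoma cells were transiently transfected with cis-promoter reporter constructs, they were exposed to test chemicals for 24 hours. Reporter RNA was then reverse-transcribed, PCR-amplified, FAM-labeled, HpaI-digested and quantified by capillary electrophoresis.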

[19] = molecular target: Hypoxia-inducible factor 1-alpha (Homo sapiens) (UniProt Q16665); assay: ATG_HIF1a_CIS: Attagene CIS-FACTORIAL HepG2 Assay for human Hypoxia Inducible Factor 1 (HIF1A) (AID 2282951); conditions: HepG2 Attagene cis-factorial HIF1a reporter transcription; actives raise or lower the signal
In short: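 Endogenous-TF cis reporter readout, human HepG2 cells, 24 h incubation; mRNA detected via RT-PCR and capillary electrophoresis fluorescence; DMSO-normalised bidirectional fitting.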

[20] = molecular target: Bile acid receptor (Homo sapiens) (UniProt Q96RI1); assay: ATG_IR1_CIS: Attagene CIS-FACTORIAL HepG2 Assay for human Nuclear Receptor Subfamily 1 Group H Member 4 (NR1H4), IR1 submotif (AID 2282946); conditions: IR1 reporter transcription, actives raise or lower the signal
In short: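 HepG2 cells transiently transfected with multiple cis-promoter-driven reporter units to measure endogenous transcription factor activity; 24 h exposure. Reporter mRNA read by RT-PCR, FAM labelling, HpaI digestion and capillary electrophoresis. Bidirectional fit versus DMSO.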

Measured: AC50

Sequence of Hypoxia-inducible factor 1-alpha (Homo sapiens) (Q16665 whole entry, looked up): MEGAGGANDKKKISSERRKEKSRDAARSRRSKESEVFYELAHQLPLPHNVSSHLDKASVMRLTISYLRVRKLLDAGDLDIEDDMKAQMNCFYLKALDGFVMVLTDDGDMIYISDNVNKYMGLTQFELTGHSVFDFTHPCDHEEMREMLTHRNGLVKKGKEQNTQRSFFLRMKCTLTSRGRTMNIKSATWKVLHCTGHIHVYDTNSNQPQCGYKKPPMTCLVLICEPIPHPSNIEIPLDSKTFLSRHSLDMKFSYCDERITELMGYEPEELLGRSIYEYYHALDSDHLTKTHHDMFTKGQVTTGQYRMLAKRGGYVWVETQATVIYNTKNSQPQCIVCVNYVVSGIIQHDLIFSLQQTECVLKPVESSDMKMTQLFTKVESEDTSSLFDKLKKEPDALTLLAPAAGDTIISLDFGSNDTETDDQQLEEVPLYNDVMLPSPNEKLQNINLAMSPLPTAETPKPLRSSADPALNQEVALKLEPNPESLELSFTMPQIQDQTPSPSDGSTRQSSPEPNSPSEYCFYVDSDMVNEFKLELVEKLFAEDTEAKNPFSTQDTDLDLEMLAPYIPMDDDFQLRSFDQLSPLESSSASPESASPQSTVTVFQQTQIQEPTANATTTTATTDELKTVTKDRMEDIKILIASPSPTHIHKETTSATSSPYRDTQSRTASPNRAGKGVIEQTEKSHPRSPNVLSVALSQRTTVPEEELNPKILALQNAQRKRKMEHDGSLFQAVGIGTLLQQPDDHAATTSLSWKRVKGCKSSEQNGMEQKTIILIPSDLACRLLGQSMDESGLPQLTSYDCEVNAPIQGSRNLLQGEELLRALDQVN
Sequence of Bile acid receptor (Homo sapiens) (Q96RI1 whole entry, looked up): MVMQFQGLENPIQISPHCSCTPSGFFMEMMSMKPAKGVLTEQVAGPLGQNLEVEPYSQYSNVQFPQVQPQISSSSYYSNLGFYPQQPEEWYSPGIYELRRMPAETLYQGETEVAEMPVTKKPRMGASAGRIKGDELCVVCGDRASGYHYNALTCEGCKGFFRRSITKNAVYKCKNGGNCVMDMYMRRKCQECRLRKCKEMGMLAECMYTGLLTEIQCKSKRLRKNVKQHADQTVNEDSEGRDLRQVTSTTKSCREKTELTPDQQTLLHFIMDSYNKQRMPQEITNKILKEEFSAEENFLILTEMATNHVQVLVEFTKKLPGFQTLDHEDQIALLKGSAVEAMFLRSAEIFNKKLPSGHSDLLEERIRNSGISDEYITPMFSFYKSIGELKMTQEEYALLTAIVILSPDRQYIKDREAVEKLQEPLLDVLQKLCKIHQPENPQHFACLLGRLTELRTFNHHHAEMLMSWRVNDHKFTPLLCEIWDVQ
Sequence of Signal transducer and activator of transcription 3 (Homo sapiens) (P40763 whole entry, looked up): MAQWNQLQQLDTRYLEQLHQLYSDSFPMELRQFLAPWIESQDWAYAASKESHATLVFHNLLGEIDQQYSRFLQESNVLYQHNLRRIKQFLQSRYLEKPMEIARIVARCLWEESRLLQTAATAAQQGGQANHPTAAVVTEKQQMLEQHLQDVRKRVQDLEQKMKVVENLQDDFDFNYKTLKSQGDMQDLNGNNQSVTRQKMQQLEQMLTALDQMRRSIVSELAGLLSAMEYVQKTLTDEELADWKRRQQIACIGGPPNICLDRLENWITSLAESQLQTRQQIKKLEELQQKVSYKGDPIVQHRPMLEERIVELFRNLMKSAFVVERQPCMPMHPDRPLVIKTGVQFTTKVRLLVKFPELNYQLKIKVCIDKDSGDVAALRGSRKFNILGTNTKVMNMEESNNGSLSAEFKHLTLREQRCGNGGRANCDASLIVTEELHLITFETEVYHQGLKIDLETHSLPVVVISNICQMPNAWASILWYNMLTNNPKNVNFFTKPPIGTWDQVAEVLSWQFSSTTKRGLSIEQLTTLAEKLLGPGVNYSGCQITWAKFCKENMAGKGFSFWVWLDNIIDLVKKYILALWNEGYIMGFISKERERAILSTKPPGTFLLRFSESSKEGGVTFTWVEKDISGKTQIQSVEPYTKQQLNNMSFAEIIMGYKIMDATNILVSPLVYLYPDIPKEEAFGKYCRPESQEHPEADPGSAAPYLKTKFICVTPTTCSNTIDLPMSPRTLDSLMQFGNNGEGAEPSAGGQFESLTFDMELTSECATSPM
Sequence of Hepatocyte nuclear factor 6 (Homo sapiens) (Q9UBC0 whole entry, looked up): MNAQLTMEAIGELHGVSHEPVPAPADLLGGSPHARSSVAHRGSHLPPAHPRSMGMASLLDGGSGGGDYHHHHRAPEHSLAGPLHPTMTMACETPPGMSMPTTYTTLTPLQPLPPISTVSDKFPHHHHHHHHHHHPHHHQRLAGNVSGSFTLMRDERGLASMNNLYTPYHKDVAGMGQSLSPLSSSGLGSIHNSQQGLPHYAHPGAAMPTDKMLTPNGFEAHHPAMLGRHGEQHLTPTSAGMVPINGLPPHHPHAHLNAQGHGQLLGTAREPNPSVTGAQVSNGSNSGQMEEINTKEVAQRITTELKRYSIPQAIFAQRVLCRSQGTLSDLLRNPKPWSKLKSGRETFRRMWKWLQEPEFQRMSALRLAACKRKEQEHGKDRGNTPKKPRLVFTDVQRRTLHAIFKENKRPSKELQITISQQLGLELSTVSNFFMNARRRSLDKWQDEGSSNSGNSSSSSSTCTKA
Sequence of Transcription factor Sp1 (Homo sapiens) (P08047 whole entry, looked up): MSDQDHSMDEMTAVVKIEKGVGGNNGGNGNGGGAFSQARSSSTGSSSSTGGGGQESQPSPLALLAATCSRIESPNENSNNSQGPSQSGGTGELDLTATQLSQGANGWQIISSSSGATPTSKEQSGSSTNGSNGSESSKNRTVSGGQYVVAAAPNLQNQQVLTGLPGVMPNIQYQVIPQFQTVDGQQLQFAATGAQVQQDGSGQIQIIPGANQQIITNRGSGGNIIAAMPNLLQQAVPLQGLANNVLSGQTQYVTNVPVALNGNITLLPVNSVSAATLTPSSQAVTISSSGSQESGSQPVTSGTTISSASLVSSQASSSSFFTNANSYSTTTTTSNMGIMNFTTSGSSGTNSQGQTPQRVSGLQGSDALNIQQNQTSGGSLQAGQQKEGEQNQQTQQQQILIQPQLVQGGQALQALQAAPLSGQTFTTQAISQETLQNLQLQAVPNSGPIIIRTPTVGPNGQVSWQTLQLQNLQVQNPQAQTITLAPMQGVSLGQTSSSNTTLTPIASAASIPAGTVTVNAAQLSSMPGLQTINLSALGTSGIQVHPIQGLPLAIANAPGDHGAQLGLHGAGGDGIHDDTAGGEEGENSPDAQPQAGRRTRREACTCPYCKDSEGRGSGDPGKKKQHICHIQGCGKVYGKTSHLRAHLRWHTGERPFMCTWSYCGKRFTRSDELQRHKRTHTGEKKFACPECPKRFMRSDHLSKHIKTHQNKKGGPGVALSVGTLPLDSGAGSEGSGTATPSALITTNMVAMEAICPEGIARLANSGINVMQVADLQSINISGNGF
Sequence of Paired box protein Pax-6 (Homo sapiens) (P26367 whole entry, looked up): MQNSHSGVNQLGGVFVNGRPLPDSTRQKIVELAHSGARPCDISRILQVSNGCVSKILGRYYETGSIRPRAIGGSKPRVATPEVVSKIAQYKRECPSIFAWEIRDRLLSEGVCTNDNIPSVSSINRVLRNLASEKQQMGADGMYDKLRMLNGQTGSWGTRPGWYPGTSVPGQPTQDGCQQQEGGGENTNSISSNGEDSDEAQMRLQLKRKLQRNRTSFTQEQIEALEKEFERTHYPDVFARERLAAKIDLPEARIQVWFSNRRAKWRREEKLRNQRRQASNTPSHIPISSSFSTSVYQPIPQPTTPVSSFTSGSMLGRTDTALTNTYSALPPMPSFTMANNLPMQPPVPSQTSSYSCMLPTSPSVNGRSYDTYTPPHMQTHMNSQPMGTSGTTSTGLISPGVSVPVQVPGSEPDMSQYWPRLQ
Sequence of Heat shock factor protein 1 (Homo sapiens) (Q00613 whole entry, looked up): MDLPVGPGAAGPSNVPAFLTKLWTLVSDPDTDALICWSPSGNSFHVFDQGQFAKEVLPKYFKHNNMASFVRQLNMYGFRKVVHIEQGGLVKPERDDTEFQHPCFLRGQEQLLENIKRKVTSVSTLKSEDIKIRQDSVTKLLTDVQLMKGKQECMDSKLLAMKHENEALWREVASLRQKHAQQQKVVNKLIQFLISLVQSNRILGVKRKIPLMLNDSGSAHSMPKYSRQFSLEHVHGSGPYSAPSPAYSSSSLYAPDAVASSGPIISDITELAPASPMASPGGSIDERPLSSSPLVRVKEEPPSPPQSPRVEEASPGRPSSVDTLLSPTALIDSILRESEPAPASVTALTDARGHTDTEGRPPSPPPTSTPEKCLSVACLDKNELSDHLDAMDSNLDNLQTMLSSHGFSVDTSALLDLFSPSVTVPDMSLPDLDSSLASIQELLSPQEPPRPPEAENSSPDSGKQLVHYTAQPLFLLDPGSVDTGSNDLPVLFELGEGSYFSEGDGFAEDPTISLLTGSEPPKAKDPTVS

Cc1ccc(O)cc1C
not listed: [16] | [17] | [18] | [19] | [20]
inactive: all other assays above

CCOC(=O)c1ccccc1C(=O)OCC
not listed: [8] | [15] | [19] | [20]
inactive: all other assays above

CCCCCCCc1ccc(O)cc1
not listed: [8] | [20]
inactive: all other assays above

O=C(O)C(F)(F)OC(F)(F)C(F)(F)OC(F)(F)F
not listed: [8] | [15] | [18] | [19]
inactive: all other assays above

CCOP(=S)(NC(C)C)Oc1ccccc1C(=O)OC(C)C (stereo not drawn)
active: [20] 26.5 µM | [1] 41.7 µM | [5] 59.9 µM | [9] 46.6 µM
not listed: [8] | [12] | [18] | [19]
inactive: all other assays above

[N-]=[N+]=[N-]
not listed: [12] | [20]
inactive: all other assays above

O=c1ssc(Cl)c1Cl
inactive: [16] | [2] | [3] | [17] | [8] | [9] | [13] | [14]
active: [20] 58.3 µM | [1] 48.6 µM | [4] 61.2 µM | [5] 49.6 µM | [6] 50.3 µM | [7] 62.5 µM | [10] 50.1 µM | [11] 51.6 µM | [15] 53 µM

Cc1cccc(N)c1
not listed: [16] | [18] | [20]
inactive: all other assays above
